Records with an inconclusive call do not appear. Entries that show only a call come without a potency. Active and inactive are the calls of the source. The call rests on the fitted dose curve; in most records, active means well fitted curve in the direction sought with a large enough effect; inconclusive means small, poorly fitted or top-dose-only effect, or another doubt; inactive means no such curve, though single readings can be large or run the other way.

This assay is described as follows: Confirmation Concentration-Response Assay for Inhibitors of Tau Fibril Formation, Total Fluorescence Counterscreen for Fluorescence Polarization. To be noted: Alexa594-tau K18 total fluorescence counterscreen, interference, tau K18 with P301L mutation; series mostly up to 100 µM. An excerpt:
NIH Molecular Libraries Probe Production Network [MLPCN] NIH Chemical Genomics Center [NCGC] MLPCN Grant: X01 MH083262-01 Assay Provider: Carlo Ballatore, University of Pennsylvania NCGC Assay Overview: The microtubule-associated protein tau is an abundant protein in the axons of neurons that stabilizes microtubules. With its ability to modulate microtubule dynamics, tau contributes directly or indirectly, to key structural and regulatory cellular functions. Particularly important is the influence tau exerts on axonal transport, which allows signaling molecules, trophic factors and other essential cellular constituents to travel along the axons. Under pathological conditions, tau becomes sequestered into insoluble aggregates called neurofibrillary tangles. This phenomenon is believed to have pathological consequences by promoting axonal transport deficits that ultimately lead to synaptic dysfunction and neuronal loss. To identify inhibitors of tau aggregation, a heparin-induced tau fibril formation assay was used that employed a recombinantly expressed fragment of tau, K18 (Q242-E372), bearing a P301L mutation (Gustke et al. 1994; Hong et al. 1998). […] Total fluorescence (555 nm excitation and 632 nm emission) was measured to identify fluorescent or absorbent compounds at this wavelength. Such compounds may be artifacts that interfere with the Alexa 594 Tau fluorescence polarization assay. Gustke, N., B. Trinczek, et al. (1994). "Domains of tau protein and interactions with microtubules." Biochemistry 33(32): 9511-22. Hong, M., V. Zhukareva, et al. (1998). "Mutation-specific functional impairments in distinct tau isoforms of hereditary FTDP-17." Science 282(5395): 1914-7. Li, W. and V. M. Lee (2006). "Characterization of two VQIXXK motifs for tau fibrillization in vitro." Biochemistry 45(51): 15692-701. von Bergen, M., S. Barghorn, et al. (2001). "Mutations of tau protein in frontotemporal dementia promote aggregation of paired helical filaments by enhancing local beta-structure." J Biol Chem 276(51): 48165-74.
For screening, 2 uL/well human K18 P301L (15 uM unlabeled and 0.24 uM Alexa 594-labeled tau final concentrations) in reagent buffer (100 mM sodium acetate pH 7) was dispensed into black solid 1536-well plates (Grenier) using a solenoid-based dispenser. Following transfer of 23 nL compound or DMSO vehicle by a pin tool, 2 uL/well heparin (20 uM final concentration) in reagent buffer was added and the plate centrifuged 15 s at 1000 RPM. Plates were incubated 6 hr at 37 C and then 1 uL/well ThT (30 uM final concentration) was added. After a 1 hr ambient incubation, the plates were read by an Envision (Perkin Elmer) to monitor Alexa 594 FP (555 nm excitation and 632 nm emission). Keywords: NIH Roadmap, MLPCN, MLI, MLSMR, NCGC, qHTS, tau, tauopathies, Alzheimer's disease, fibril, neurodegeneration, aggregation
A general note: Counterscreens check selectivity or assay interference.
`COC(=O)c1c(NC(=O)CCCOc2ccc(C(C)(C)C)cc2)sc2c1C(C(=O)OC)CC2` (stereo not given): the Potency entry is “inactive”.

On to `CCOC(=O)c1nn(-c2ccc(C)c(C)c2)c(=O)c2c(N)scc12`, for which the Potency result was “inactive”.

As to `O=C(Cn1c(=O)c(CNc2ccccc2)cc2cc3c(cc21)OCCO3)Nc1ccccc1Cl`, the Potency result was “inactive”.

`CCOC(=O)c1c(N)sc2c1CN(C)CC2`: the Potency result was “inactive”.

Consider `Cc1nc2ccccc2oc1=O`, for which the Potency result is “inactive”.

Turning to `O=C(Cc1ccccc1)Nc1sc2c(c1C(=O)Nc1cccc(Cl)c1)CCCC2`, the Potency result was “inactive”.

As for `CCOC(=O)c1nn(-c2ccccc2)c(=O)c2c(N)sc(C)c12`, the Potency entry was “inactive”.

As to `O=C(NCCCO)Nc1ccc2nc(-c3ccco3)c(-c3ccco3)nc2c1`, the Potency was 3.16 µM [quencher] (active).

Consider `CC(=O)Nc1sc(C)c2cnn(-c3ccccc3)c(=O)c12`, for which the Potency entry is “inactive”.

Consider `COC(=O)C1CCc2sc(N)c(C(=O)OCc3ccccc3)c21` (stereo not given), for which the Potency result is “inactive”.

Take `Cn1cc(Cl)c(C(=O)Nc2cccc(Cl)c2Cl)n1`: the Potency entry was “inactive”.

Turning to `O=C(Nc1nnc(S(=O)(=O)Nc2ccccc2)s1)C1CCCCC1`, the Potency entry was “inactive”.

As for `Nc1scc2c(C(=O)O)nn(-c3ccccc3)c(=O)c12`, the Potency entry was “inactive”.

`O=S(=O)(c1ccc(NC(=S)N/N=C/c2ccc(N3CCOCC3)cc2)cc1)N1CCOCC1`: the Potency entry was “inactive”.

As to `O=C(Cc1ccccc1)Nc1sc2c(c1C(=O)Nc1ccc(Br)cc1)CCCC2`, the Potency result was “inactive”.

For `CCOC(=O)c1nn(-c2ccc(OC)cc2)c(=O)c2c(N)scc12`, the Potency entry was “inactive”.

Take `COc1ccc2c(c1)c(CC(=O)N1CCOCC1)c(C)n2C(=O)c1ccc(Cl)cc1`: the Potency result was “inactive”.

In the case of `Cc1ccc(S(=O)(=O)N(C)c2nc3ccccc3[nH]c2=S)cc1`, the Potency result was “inactive”.

As for `O=C(CSc1nc2scc(-c3ccco3)c2c(=O)n1-c1ccccc1)N1CCOCC1`, the Potency result is “inactive”.

Take `COc1ccc2oc(-c3ccc(NC(=O)c4ccc(N5CCOCC5)c([N+](=O)[O-])c4)cc3)nc2c1`: the Potency result was “inactive”.

On to `COC(=O)c1c(N)sc2c1C(C(=O)OC)CC2` (stereo not given), for which the Potency result is “inactive”.

Regarding `CC(C)c1ccc(NS(=O)(=O)c2ccc3[nH]cc(C(=O)NCCc4ccccc4)c(=O)c3c2)cc1`, the Potency result was “inactive”.

Take `COc1c(Cl)cccc1NC(=O)c1c(NC(=O)Cc2ccccc2)sc2c1CCCC2`: the Potency result was “inactive”.

On to `Nc1nc2cc(S(=O)(=O)NC3=NCCCCC3)ccc2s1`, for which the Potency result is “inactive”.

For `Cc1ccc(C(=O)Nc2nc(=O)n(C(=O)C3CC3)s2)cc1`, the Potency result was “inactive”.

As to `COC(=O)c1nn(-c2ccc(OC)cc2)c(=O)c2c(N)sc(C)c12`, the Potency entry was “inactive”.

On to `CCOC(=O)c1nn(-c2ccccc2)c(=O)c(C#N)c1C`, for which the Potency result is “inactive”.

As for `COc1ccc(CNC(=O)Cn2nc(C)n3cccc3c2=O)cc1`, the Potency result is “inactive”.

Turning to `Cc1cc2c(NC(=O)Nc3ccccc3)cccc2nn1`, the Potency entry was “inactive”.

On to `CCOC(=O)c1nn(-c2ccccc2F)c(=O)c2c(N)scc12`, for which the Potency result is “inactive”.

As to `CCOC(=O)c1ccc(S(=O)(=O)Nc2nc3cc(S(=O)(=O)NC4=NCCCCC4)ccc3s2)cc1`, the Potency result is “inactive”.

Regarding `Cc1ccc(NC(=O)N2CCN(c3ccccn3)CC2)cc1`, the Potency result was “inactive”.

In the case of `COc1ccc(-n2nc(C(=O)O)c3csc(N)c3c2=O)cc1`, the Potency result is “inactive”.

For `O=C(O)CN1C(=O)/C(=C/c2ccc(-c3cccc(Cl)c3)o2)SC1=S`, the Potency result is “inactive”.

For `CN(C)c1ccc(N2C(=O)CSC2=S)cc1`, the Potency result is “inactive”.

Turning to `Cc1ccc(-c2ccc(/C=N/N=C3/NC(=O)C(CC(=O)O)S3)o2)c([N+](=O)[O-])c1` (stereo not given), the Potency result was “inactive”.

On to `NCCc1ccc(O)c(O)c1`, for which the Potency result was “inactive”.

For `COC(=O)CSc1nc2ccc(NC(=O)CSc3nnnn3Cc3ccccc3)cc2s1`, the Potency result is “inactive”.

Consider `Cc1sc(N)c2c(=O)n(-c3ccccc3)ncc12`, for which the Potency result was “inactive”.

Consider `NC(=O)c1nn(-c2ccccc2)c(=O)c2c(N)scc12`, for which the Potency result was “inactive”.
